± gives the standard deviation.

Holding throughout (assay): peptide microarray binding signal (635 nm), min-max normalized on array (fraction of array maximum); higher = stronger binding
For assay [1], the target named is T1, HaloTag-ATRX ADD domain (163-292).
T1 chain: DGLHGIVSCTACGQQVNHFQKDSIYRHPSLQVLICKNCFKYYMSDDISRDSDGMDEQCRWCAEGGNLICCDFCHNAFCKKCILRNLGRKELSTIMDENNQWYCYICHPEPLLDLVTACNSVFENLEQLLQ
The procedure, abridged: (§1)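 For each library, binding signal was taken as the triplicate-spot mean intensity and then min-max scaled. Spots of histone 13-mer peptide–cellulose conjugates on nitrocellulose, printed in triplicate with a Cy3 tracer, were probed for 1 h at 4°C with either biotin-labelled HaloTag reader fusions (10 nM to 1 μM) and streptavidin-Alexa Fluor 647 or rabbit histone antibodies (1:10,000 to 1:2,000) and anti-rabbit Alexa 647. Readout at 635 nm came from an Axon GenePix 4000B.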

For assay [2], the target named is HaloTag-ING2 PHD (mouse Ing2 200-280). In a few lines:
as §1

In assay [3] the target is anti-H3K4me3 antibody ab8580. The procedure, abridged: as §1
In assay [4] the target is anti-H3K9me3 antibody ab8898. In a few lines: as §1
The mark [5] stands for this setting: peptide region: H3 11-23, peptide modifications: H3K14ac H3R17cit, binder concentration: 1:2,000 dilution.
Where [6] appears, read: peptide region: H3 11-23, peptide modifications: H3K14ac H3R17cit, binder concentration: 1:10,000 dilution.
Where [7] appears, read: peptide region: H3 5-17, peptide modifications: H3T11ph H3K14me1, binder concentration: 1:2,000 dilution.
The mark [8] stands for this setting: peptide region: H3 5-17, peptide modifications: H3T11ph H3K14me1, binder concentration: 1:10,000 dilution.
The mark [9] stands for this setting: peptide region: H3 11-23, peptide modifications: H3K14ac H3K18ac, binder concentration: 1:2,000 dilution.
Setting [10] is: peptide region: H3 11-23, peptide modifications: H3K14ac H3K18ac, binder concentration: 1:10,000 dilution.
[11] abbreviates: peptide region: H3 5-17, peptide modifications: H3S10ph H3K14me3, binder concentration: 1:2,000 dilution.
Where [12] appears, read: peptide region: H3 5-17, peptide modifications: H3S10ph H3K14me3, binder concentration: 1:10,000 dilution.
The mark [13] stands for this setting: peptide region: H3 5-17, peptide modifications: H3S10ph H3T11ph, binder concentration: 1:2,000 dilution.
The mark [14] stands for this setting: peptide region: H3 5-17, peptide modifications: H3S10ph H3T11ph, binder concentration: 1:10,000 dilution.

B1: H3 11-23 T G G Kac A P Rcit K Q L A T K (peptide)
chain: TGGKAPRKQLATK
Take B1: the “peptide microarray binding signal” value in assay [1] (peptide region: H3 11-23, peptide modifications: H3K14ac H3R17cit, binder concentration: 50 nM) was determined as 0.00671 ± 0.00027; in assay [1] (peptide region: H3 11-23, peptide modifications: H3K14ac H3R17cit, binder concentration: 500 nM), 0.013 ± 0.00041; in assay [2] (peptide region: H3 11-23, peptide modifications: H3K14ac H3R17cit, binder concentration: 10 nM) it was 0.018 ± 0.0015; in assay [2] (peptide region: H3 11-23, peptide modifications: H3K14ac H3R17cit, binder concentration: 100 nM), 0.0345 ± 0.0076; in assay [3] (setting [5]), 0.00517 ± 0.00085; in assay [3] (setting [6]) it was 0.00297 ± 0.00013. In addition, the “peptide microarray binding signal” value stood at 0.00171 ± 5.6e-05 in assay [4] (setting [5]) and 0.00127 ± 1.3e-05 in assay [4] (setting [6]).

B2: H3 5-17 Q T A R K S Tph G G Kme A P R (peptide)
chain: QTARKSTGGKAPR
Consider B2, for which the “peptide microarray binding signal” value was found to be 0.00301 ± 0.00011 in assay [1] (peptide region: H3 5-17, peptide modifications: H3T11ph H3K14me1, binder concentration: 50 nM); 0.00562 ± 0.00013 in assay [1] (peptide region: H3 5-17, peptide modifications: H3T11ph H3K14me1, binder concentration: 500 nM); 0.00466 ± 0.00013 in assay [2] (peptide region: H3 5-17, peptide modifications: H3T11ph H3K14me1, binder concentration: 10 nM); 0.00496 ± 0.00066 in assay [2] (peptide region: H3 5-17, peptide modifications: H3T11ph H3K14me1, binder concentration: 100 nM); 0.00106 ± 2.3e-05 in assay [3] (setting [7]); 0.0012 ± 3.2e-05 in assay [3] (setting [8]). For the same molecule, the “peptide microarray binding signal” value in assay [4] (setting [7]) is 0.00112 ± 2.3e-05; in assay [4] (setting [8]), 0.000807.

B3: H3 11-23 T G G Kac A P R Kac Q L A T K (peptide)
chain: TGGKAPRKQLATK
For B3, the “peptide microarray binding signal” value in assay [1] (peptide region: H3 11-23, peptide modifications: H3K14ac H3K18ac, binder concentration: 50 nM) was 0.00511 ± 0.00036; in assay [1] (peptide region: H3 11-23, peptide modifications: H3K14ac H3K18ac, binder concentration: 500 nM) it was 0.013 ± 0.00068; in assay [2] (peptide region: H3 11-23, peptide modifications: H3K14ac H3K18ac, binder concentration: 10 nM), 0.00913 ± 0.0004; in assay [2] (peptide region: H3 11-23, peptide modifications: H3K14ac H3K18ac, binder concentration: 100 nM), 0.0128 ± 0.00072; in assay [3] (setting [9]), 0.00445 ± 0.00038; in assay [3] (setting [10]), 0.00896 ± 0.0029. In addition, the “peptide microarray binding signal” value was 0.00139 ± 6.5e-05 in assay [4] (setting [9]) and 0.00115 ± 2e-05 in assay [4] (setting [10]).

B4: H3 5-17 Q T A R K Sph T G G Kme3 A P R (peptide)
chain: QTARKSTGGKAPR
Turning to B4, the “peptide microarray binding signal” value in assay [1] (peptide region: H3 5-17, peptide modifications: H3S10ph H3K14me3, binder concentration: 50 nM) was 0.005486 ± 5.1e-05; in assay [1] (peptide region: H3 5-17, peptide modifications: H3S10ph H3K14me3, binder concentration: 500 nM) it was 0.0236 ± 0.0018; in assay [2] (peptide region: H3 5-17, peptide modifications: H3S10ph H3K14me3, binder concentration: 10 nM), 0.0113 ± 0.0025; in assay [2] (peptide region: H3 5-17, peptide modifications: H3S10ph H3K14me3, binder concentration: 100 nM), 0.014 ± 0.0073; in assay [3] (setting [11]), 0.0516 ± 0.0021; in assay [3] (setting [12]), 0.0433 ± 0.025. Moreover, the “peptide microarray binding signal” value in assay [4] (setting [11]) worked out at 0.132 ± 0.038; in assay [4] (setting [12]), 0.0759 ± 0.013.

B5: H3 5-17 Q T A R K Sph Tph G G K A P R (peptide)
chain: QTARKSTGGKAPR
As to B5, the “peptide microarray binding signal” value in assay [1] (peptide region: H3 5-17, peptide modifications: H3S10ph H3T11ph, binder concentration: 50 nM) turned out to be 0.00295 ± 9.8e-05; in assay [1] (peptide region: H3 5-17, peptide modifications: H3S10ph H3T11ph, binder concentration: 500 nM) it was 0.00695 ± 0.00038; in assay [2] (peptide region: H3 5-17, peptide modifications: H3S10ph H3T11ph, binder concentration: 10 nM), 0.00346 ± 9.7e-05; in assay [2] (peptide region: H3 5-17, peptide modifications: H3S10ph H3T11ph, binder concentration: 100 nM) it was 0.016 ± 0.0014; in assay [3] (setting [13]), 0.000302 ± 3.1e-06; in assay [3] (setting [14]) it was 0.000285 ± 3.1e-06. For the same molecule, the results for the “peptide microarray binding signal” value in assay [4] (setting [13]) and in assay [4] (setting [14]) were 0.00107 ± 0.00014 and 0.000461 ± 8.7e-06, respectively.

The values above are taken from the supplement of paper PMC4022240.
